An excerpt weighted towards active compounds, which were near 3.3% of everything screened.
Mcl1-Noxa inh – Mcl-1/Noxa interaction inhibition; inhibition, % at 21.7 µM; Q07820; TR-FRET Mcl-1/Noxa peptide binding, 2 h; hit rate 1.5% among 220,000;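 active = compounds that cut the protein-peptide binding signal by more than 50% relative to plate controls in a single-dose test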;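 also: His-tagged Mcl-1 with rhodamine Noxa BH3 peptide and terbium anti-His antibody; 0% = Mcl-1 plus Noxa peptide wells and 100% = peptide-only wells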
Mcl1 Bid PPI – Mcl-1/Bid interaction inhibition. TR-FRET Mcl-1/Bid-Dy647 peptide binding, 1536-well. inhibition, % at 21.7 µM. hit rate 0.97% among 220,000;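 active = compounds that cut the binding signal by more than half at the single screening dose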;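 also: His-tagged Mcl-1 with europium anti-His antibody binding Bid BH3 peptide; 0% = Mcl-1 plus peptide wells and 100% = peptide-only wells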
Bim-Mcl-1 – human Bim-Mcl-1 interaction inhibition. Q07820. hit rate 0.1% among 190,000. Bead-based flow cytometry, Bim peptide-Mcl-1 binding. inhibition, % at 10 µM; in the data active = inhibition above about 40%;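 also: 0% = no compound tracer wells and 100% = peptide blocker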
eIF4E 4G PPI – blocks eIF4E binding to eIF4G. P63073+Q04637. TR-FRET eIF4E-eIF4GI(517-606) binding, 2 h. inhibition, % at 21.7 µM. hit rate 0.37% among 220,000. AID 782;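 also: 0% = full FRET control wells and 100% = background wells lacking eIF4GI fragment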
14-3-3 Bad inh – disrupts binding of bovine 14-3-3 zeta to phospho-Bad peptide | P63103 | TR-FRET 14-3-3zeta/Dy647-pBad peptide displacement, 1 h | inhibition, % at 21.7 µM | hit rate 0.71% among 220,000;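 active = inhibition above about 70%, limit read from the data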;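 also: 0% = full 14-3-3 plus peptide FRET controls and 100% = background without 14-3-3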
Target sequence (P63103 whole entry, looked up): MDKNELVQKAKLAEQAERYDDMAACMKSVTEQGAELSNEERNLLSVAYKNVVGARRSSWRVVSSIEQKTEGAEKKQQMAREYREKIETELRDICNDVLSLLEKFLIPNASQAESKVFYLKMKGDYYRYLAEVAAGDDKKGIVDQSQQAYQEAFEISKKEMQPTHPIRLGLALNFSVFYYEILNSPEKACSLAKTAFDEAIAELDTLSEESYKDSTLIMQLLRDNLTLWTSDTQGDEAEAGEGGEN
NCF1 inh – blocks human p47phox regulatory protein of NADPH oxidases; p47phox/p22phox peptide binding, fluorescence polarization, 2 h; inhibition, % at 24.7 µM; hit rate 0.53% among 220,000; AID 1274;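 also: 0% = p47phox with labelled peptide and 100% = labelled peptide alone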
Target sequence (P14598 whole entry, looked up): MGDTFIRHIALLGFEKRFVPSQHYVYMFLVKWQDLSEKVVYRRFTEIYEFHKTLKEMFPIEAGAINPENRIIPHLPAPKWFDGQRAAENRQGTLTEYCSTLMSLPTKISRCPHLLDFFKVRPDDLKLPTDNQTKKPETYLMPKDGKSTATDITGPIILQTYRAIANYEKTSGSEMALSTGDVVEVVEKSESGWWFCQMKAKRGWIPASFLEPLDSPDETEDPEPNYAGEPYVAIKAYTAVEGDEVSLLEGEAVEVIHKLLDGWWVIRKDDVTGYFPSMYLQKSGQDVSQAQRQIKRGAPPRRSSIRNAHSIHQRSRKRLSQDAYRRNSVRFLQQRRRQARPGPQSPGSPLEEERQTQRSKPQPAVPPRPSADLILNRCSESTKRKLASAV
Numbers without * were called inactive; i = inactive; . = not tested or not shown; [ ] = dose if it differs, or a comment.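 The calls were made as follows, unless noted: active = inhibition above about 30% (limit read from the data); inactive = the rest.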

SMILES	Mcl1-Noxa inh	Mcl1 Bid PPI	Bim-Mcl-1	eIF4E 4G PPI	14-3-3 Bad inh	NCF1 inh
CN(C)c1ccc(NC(=O)c2ccc3c(c2)nnn3C)cc1	60.5*	-58.7	0.0	15.2	-13.7	-1.5
COc1ccc(N=C2O/C(=C/c3sc(=S)n(CC4CCCO4)c3O)N=C2C#N)cc1 (centres undefined)	35.0	-51.6	.	-3.2	-6.7	42.5*
CC(=O)Nc1ccc(-n2nnnc2SCC(=O)NCc2cccs2)cc1	-5.2	-33.7	1.0	0.0	-8.4	-4.7
O=Cc1ccc(N2CCCC2)c([N+](=O)[O-])c1	11.3	0.7	2.0	1.1	1.3	-0.5
COc1ccc2c(c1O)-c1ccccc1CCN(C)C2	-4.1	-3.2	-2.0	0.2	-1.0	0.7
COc1ccc2cc3cc(C(=O)Nc4ccc5c(c4)OCCO5)oc3nc2c1	9.1	-27.4	-4.0	4.0	65.4	32.3*
CC(=O)C1=C(O)C(=O)N(Cc2cccnc2)C1c1ccccc1Cl (centres undefined)	0.3	-12.6	-1.0	-3.3	38.0	-8.2
O=C(NC1CC1)c1ccc2c(c1)C1C3CCC(C3)C1C(c1ccccc1)N2 (centres undefined)	0.4	-12.3	-22.0	9.8	-3.9	-8.5
c1ccc2c(c1)CC1(CCCC1)N=C2N1CCOCC1	-0.4	-22.7	.	-3.1	-1.2	-9.7
COc1ccc(S(=O)(=O)c2c(N)n(Cc3ccco3)c3nc4ccccc4nc23)cc1	57.5*	1.7	1.0	-7.1	-2.4	-55.0
CCN(CC)c1ccc(NC(=O)COC(=O)c2ccc3ccccc3n2)cc1	57.0*	-19.7	-7.0	-0.6	9.0	-6.0
COc1ccc(C(Nc2ccccn2)c2oc(CO)cc(=O)c2O)cc1 (centres undefined)	65.2*	42.5	-5.0	-5.0	4.2	12.0
O=C(NCc1cccnc1)c1ccccc1NS(=O)(=O)c1ccc(F)cc1F	23.2	-11.3	.	-1.2	3.2	-16.2
O=C(O[C@@H]1Cc2c(O)cc(O)cc2O[C@@H]1c1cc(O)c(O)c(O)c1)c1cc(O)c(O)c(O)c1	94.7*	0.6	0.0	9.4	69.1	-27.0
CCC(C)(C)n1nnnc1C(c1ccc(O)cc1)N1CCc2ccccc2C1 (centres undefined)	59.4*	-10.9	-2.0	1.9	-0.8	3.1
COc1ccc(NC(=O)Nc2cccc(C(F)(F)F)c2)cn1	0.1	-36.6	0.0	0.9	-14.5	-13.1
CN1CCN(C(=S)NC(=O)c2ccc(Cl)cc2)CC1	67.7*	-32.6	-2.0	15.3	24.1	-8.6
CNC(=O)c1c(NC(=O)c2cc(-c3cc(C)c(C)cc3O)n[nH]2)sc2c1CCCC2	60.2*	9.0	.	6.6	28.7	3.3
Cn1c(-c2ccc(F)cc2)cnc1NCc1cccc(F)c1	34.0	13.7	1.0	-1.9	78.6*	-10.3
CC(NS(C)(=O)=O)C(c1cccs1)N1CCN(Cc2ccccc2)CC1 (centres undefined)	-3.6	-14.7	-2.0	4.1	6.6	168.6*
O=C1/C(=C/c2cccc(Br)c2)SC(=S)N1/N=C/c1cc([N+](=O)[O-])ccc1O	-28.0	-21.6	.	-1.4	-0.8	-5.1
CCOc1ccc(C2CC(=O)N(Nc3ccc([N+](=O)[O-])cc3[N+](=O)[O-])C2=O)cc1 (centres undefined)	54.3*	-0.5	.	7.9	0.7	-0.1
C#CCn1cc(C=C2C(=O)c3ccccc3C2=O)c2ccccc21	54.7*	i	25.0	-465.4	i	81.3*
COc1ccc(OC)c(/C=N/NC(=O)CN2CCSCC2)c1	17.5	8.8	-4.0	1.3	11.8	-15.5
COc1cccc(C(=O)NC2CC3CCCC(C2)N3CC(=O)Nc2ccc(N(C)C)cc2)c1 (centres undefined)	34.1	-44.9	0.0	-1.6	9.7	-3.6
SMILES	Mcl1-Noxa inh	Mcl1 Bid PPI	Bim-Mcl-1	eIF4E 4G PPI	14-3-3 Bad inh	NCF1 inh
CC(=O)N1CCN(CC(=O)Nc2c(Cl)cccc2Cl)CC1	24.9	34.3	-1.0	-13.3	76.4*	-8.3
C=CCn1c(-c2ccco2)n[nH]c1=S	42.2	-29.1	-2.0	66.6*	10.9	32.2*
N#C/C(=C\c1ccc(OCC(N)=O)cc1)c1ccccc1	16.3	3.3	-6.0	-7.9	5.6	-5.6
COc1cc2c(C(=O)N3CCN(C)CC3)c(C)oc2cc1Br	9.6	-1.1	-2.0	-4.2	-1.2	-7.0
COc1ccc(N2CCC(CNC(=S)Nc3cccc(OC)c3)C2)cc1 (centres undefined)	75.2*	-58.4	3.0	15.0	2.0	-13.3
CC(=O)Nc1ccc2ccccc2c1	7.7	-11.7	-2.0	5.5	92.1*[fluorescence artefact?]	-8.7
Clc1ccccc1OCCN1CCC(Cc2ccccc2)CC1	30.2	63.0*	-3.0	0.0	37.6	-10.7
CCC(=O)Nc1ccccc1C(=O)OCc1ccc(C(=O)c2ccccc2)cc1	-8.7	-28.6	-3.0	2.4	-2.7	-10.1
O=C(/C=C/c1cc[n+](CC(=O)c2ccc3cccc4c3c2CC4)cc1)c1ccc2cccc3c2c1CC3	55.1*	98.7*	.	-11.9	94.4*	29.1
Cc1cccc(-c2nc(Nc3ccc(N4CCOCC4)cc3)c3ccccc3n2)c1	81.5*	25.2	2.0	14.1	-15.5	-21.0
CN1CCN(C(=S)NC(=O)c2ccco2)CC1	8.4	-26.9	0.0	-1.0	-7.3	-2.8
Cc1cc(C(=O)OCC(=O)c2ccc3c(c2)NC(=O)CO3)c2ccccc2n1	36.5	63.2*	0.0	-3.1	21.6	-23.4
C=CCSc1nc2sc(C)c(C)c2c(=O)n1N	-6.9	-21.2	-3.0	2.4	3.3	-8.3
O=C(NCc1ccccc1)C1(c2cccc(F)c2)CCCC1	-3.3	-6.7	-5.0	1.2	0.1	6.5
O=C(NNc1c2ccccc2nc2ccccc12)c1ccc(O)cc1O	68.4*	55.4*	-1.0	0.4	14.2	-46.4
CCCn1c(C(C)NC(=O)c2ccccc2)nc2ccccc21 (centres undefined)	-0.9	1.9	.	1.4	-6.1	7.2
O=C(NCCc1ccccc1)c1ccc2nc(-c3ccco3)c(-c3ccco3)nc2c1	103.0*	55.8*	8.0	18.3	17.9	-14.2
COc1cccc(C(=O)N2CCN(Cc3cccc(F)c3)CC2)c1	35.4	40.1	-3.0	-5.6	49.1	-7.3
O=C1ON=C(c2cccc([N+](=O)[O-])c2)/C1=C/c1ccc(O)cc1	66.1*	-50.5	0.0	10.3	6.4	13.7
CC(Cc1c[nH]c2ccccc12)C(=O)O (centres undefined)	56.6*	-71.6	2.0	9.9	51.6	-1.6
O=C(O)C1CCCCC1C(=O)NCc1ccc(Cl)c(Cl)c1 (centres undefined)	-21.4	-12.1	13.0	2.2	3.1	3.0
CSc1nnc(SCC#N)s1	17.9	10.6	.	-3.0	10.8	-5.1
COc1ccc(C2(CNS(=O)(=O)c3ccccc3)CCOCC2)cc1	16.6	3.3	0.0	1.2	-1.9	-0.1
O=[N+]([O-])c1ccc(/C=N/n2cnc3ccccc32)s1	10.2	-8.1	0.0	-2.8	5.1	-6.9
CCOC(=O)CCCNC(=O)COC(=O)c1cccc(F)c1	14.1	-2.4	1.0	2.0	-2.3	5.0

Screening data (PubChem)
